According to PubChem BioAssay AID1159580 (chemical genetic matrix, 2015):
Screen size: about 5,500 compounds; about 2,000 (36%) were called active. Roughly 18% stayed inconclusive and do not appear here. Rule as the data show it: active = normalized growth mostly below about 0.91 (no sharp cut-off); inconclusive = no clear call, values can overlap the other calls; inactive = mostly above about 0.92. This is one part of the list.

Test: chemical genetic growth profiling, strain panel (AID 1159580);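 also: tested at 20 µM; growth read once vehicle control cultures reached saturation at 30 °C; 1 = growth at the plate median or of vehicle wells; lower values mean less growth of the strain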
Details: growth OD

Measured: normalized growth

Cc1cccc(N(C)C(=S)Oc2ccc3ccccc3c2)c1
active: S. cerevisiae deletion strains, locus YLR039C, strain RIC1, stronger effect = lower value 1.46 [resistant] | S. cerevisiae deletion strains, locus YLR262C, strain YPT6, stronger effect = lower value 1.48 [resistant]
inactive: S. cerevisiae deletion strains, locus YJR075W, strain HOC1, stronger effect = lower value 0.971 | S. cerevisiae deletion strains, locus YKL009W, strain mrt4, stronger effect = lower value 0.99 | S. cerevisiae deletion strains, locus YKL068W, stronger effect = lower value 0.981 | S. cerevisiae deletion strains, locus YKL085W, strain MDH1 (second series), stronger effect = lower value 0.979 | S. cerevisiae deletion strains, locus YKL085W, strain MDH1, stronger effect = lower value 0.979 | S. cerevisiae deletion strains, locus YKL160W, strain elf1, stronger effect = lower value 0.947 | S. cerevisiae deletion strains, locus YKL190W, strain CNB1, stronger effect = lower value 0.983 | S. cerevisiae deletion strains, locus YKR001C, strain vps1, stronger effect = lower value 1.01 | S. cerevisiae deletion strains, locus YKR026C, strain gcn3, stronger effect = lower value 1 | S. cerevisiae deletion strains, locus YKR091W, strain srl3, stronger effect = lower value 0.993 | S. cerevisiae deletion strains, locus YLL001W, strain dnm1, stronger effect = lower value 0.994 | S. cerevisiae deletion strains, locus YLL026W, stronger effect = lower value 0.985 | S. cerevisiae deletion strains, locus YLL041C, strain sdh2, stronger effect = lower value 0.987 | S. cerevisiae deletion strains, locus YLR027C, strain aat2, stronger effect = lower value 0.99 | S. cerevisiae deletion strains, locus YLR058C, strain SHM2, stronger effect = lower value 0.972 | S. cerevisiae deletion strains, locus YLR102C, strain apc9, stronger effect = lower value 0.979 | S. cerevisiae deletion strains, locus YLR113W, strain HOG1, stronger effect = lower value 0.91 | S. cerevisiae deletion strains, locus YLR221C, strain rsa3, stronger effect = lower value 1.02 | S. cerevisiae deletion strains, locus YLR258W, strain gsy2, stronger effect = lower value 0.974 | S. cerevisiae deletion strains, locus YLR262C, strain YPT6 (second series), stronger effect = lower value 1.13 | S. cerevisiae deletion strains, locus YLR268W, strain sec22, stronger effect = lower value 0.971 | S. cerevisiae deletion strains, locus YLR320W, strain mms22, stronger effect = lower value 0.98 | S. cerevisiae deletion strains, locus YLR330W, strain CHS5, stronger effect = lower value 0.984 | S. cerevisiae deletion strains, locus YLR342W, strain FKS1 (second series), stronger effect = lower value 0.995 | S. cerevisiae deletion strains, locus YLR342W, strain FKS1, stronger effect = lower value 1.01 | S. cerevisiae deletion strains, locus YLR357W, strain rsc2, stronger effect = lower value 0.999 | S. cerevisiae deletion strains, locus YLR370C, strain arc18, stronger effect = lower value 1.01 | S. cerevisiae deletion strains, locus YLR371W, strain rom2, stronger effect = lower value 0.947 | S. cerevisiae deletion strains, locus YLR384C, strain iki3, stronger effect = lower value 0.995 | S. cerevisiae deletion strains, locus YLR418C, strain cdc73, stronger effect = lower value 0.904 | S. cerevisiae deletion strains, locus YML016C, strain PPZ1, stronger effect = lower value 0.998 | S. cerevisiae deletion strains, locus YML032C, strain rad52, stronger effect = lower value 0.991 | S. cerevisiae deletion strains, locus YML120C, strain ndi1, stronger effect = lower value 1 | S. cerevisiae deletion strains, locus YML124C, strain tub3, stronger effect = lower value 0.969 | S. cerevisiae deletion strains, locus YMR058W, strain fet3, stronger effect = lower value 0.994 | S. cerevisiae deletion strains, locus YMR078C, strain ctf18, stronger effect = lower value 0.965 | S. cerevisiae deletion strains, locus YMR125W, strain sto1, stronger effect = lower value 0.988 | S. cerevisiae deletion strains, locus YMR129W, stronger effect = lower value 0.991 | S. cerevisiae deletion strains, locus YMR205C, strain PFK2, stronger effect = lower value 0.952 | S. cerevisiae deletion strains, locus YMR223W, strain ubp8, stronger effect = lower value 0.955 | S. cerevisiae deletion strains, locus YMR231W, strain pep5, stronger effect = lower value 1.03 | S. cerevisiae deletion strains, locus YMR263W, strain SAP30, stronger effect = lower value 0.958 | S. cerevisiae deletion strains, locus YMR307W, strain GAS1, stronger effect = lower value 0.981 | S. cerevisiae deletion strains, locus YNL067W, strain RPL9B, stronger effect = lower value 0.989 | S. cerevisiae deletion strains, locus YNL071W, strain lat1, stronger effect = lower value 1.01 | S. cerevisiae deletion strains, locus YNL183C, strain NPR1, stronger effect = lower value 0.907 | S. cerevisiae deletion strains, locus YNL209W, strain ssb2, stronger effect = lower value 0.999 | S. cerevisiae deletion strains, locus YNL233W, strain BNI4, stronger effect = lower value 0.985 | S. cerevisiae deletion strains, locus YNL248C, strain rpa49, stronger effect = lower value 0.998 | S. cerevisiae deletion strains, locus YNL250W, strain rad50, stronger effect = lower value 0.977 | S. cerevisiae deletion strains, locus YNL271C, strain bni1, stronger effect = lower value 1 | S. cerevisiae deletion strains, locus YNL298W, strain CLA4, stronger effect = lower value 0.99 | S. cerevisiae deletion strains, locus YNL307C, strain MCK1, stronger effect = lower value 0.98 | S. cerevisiae deletion strains, locus YNL322C, strain KRE1 (second series), stronger effect = lower value 1 | S. cerevisiae deletion strains, locus YNL322C, strain KRE1, stronger effect = lower value 0.982 | S. cerevisiae deletion strains, locus YNR049C, strain mso1, stronger effect = lower value 0.999 | S. cerevisiae deletion strains, locus YNR052C, strain pop2, stronger effect = lower value 0.986 | S. cerevisiae deletion strains, locus YOL006C, strain TOP1, stronger effect = lower value 0.828 | S. cerevisiae deletion strains, locus YOL012C, strain htz1 0.985 | S. cerevisiae deletion strains, locus YOL147C, strain pex11, stronger effect = lower value 0.982 | S. cerevisiae deletion strains, locus YOR001W, strain rrp6, stronger effect = lower value 1 | S. cerevisiae deletion strains, locus YOR061W, strain CKA2, stronger effect = lower value 0.966 | S. cerevisiae deletion strains, locus YOR069W, strain VPS5, stronger effect = lower value 0.988 | S. cerevisiae deletion strains, locus YOR070C, strain gyp1, stronger effect = lower value 0.992 | S. cerevisiae deletion strains, locus YOR080W, strain dia2, stronger effect = lower value 0.981 | S. cerevisiae deletion strains, locus YOR083W, strain WHI5, stronger effect = lower value 0.947 | S. cerevisiae deletion strains, locus YOR106W, strain vam3, stronger effect = lower value 0.968 | S. cerevisiae deletion strains, locus YOR136W, strain idh2, stronger effect = lower value 0.978 | S. cerevisiae deletion strains, locus YOR144C, strain elg1, stronger effect = lower value 0.971 | S. cerevisiae deletion strains, locus YOR184W, strain ser1, stronger effect = lower value 0.897 | S. cerevisiae deletion strains, locus YOR231W, strain MKK1, stronger effect = lower value 0.945 | S. cerevisiae deletion strains, locus YOR265W, strain rbl2, stronger effect = lower value 0.969 | S. cerevisiae deletion strains, locus YOR270C, strain vph1, stronger effect = lower value 0.942 | S. cerevisiae deletion strains, locus YOR290C, strain snf2, stronger effect = lower value 0.999 | S. cerevisiae deletion strains, locus YOR316C, strain cot1, stronger effect = lower value 0.975 | S. cerevisiae deletion strains, locus YPL051W, strain arl3, stronger effect = lower value 0.988 | S. cerevisiae deletion strains, locus YPL055C, strain LGE1, stronger effect = lower value 0.922 | S. cerevisiae deletion strains, locus YPL078C, strain atp4, stronger effect = lower value 0.953 | S. cerevisiae deletion strains, locus YPL106C, strain sse1, stronger effect = lower value 0.941 | S. cerevisiae deletion strains, locus YPL240C, strain hsp82, stronger effect = lower value 0.99 | S. cerevisiae deletion strains, locus YPL256C, strain CLN2, stronger effect = lower value 0.931 | S. cerevisiae deletion strains, locus YPR119W, strain clb2, stronger effect = lower value 0.963 | S. cerevisiae deletion strains, locus YPR141C, strain kar3, stronger effect = lower value 0.973 | S. cerevisiae deletion strains, locus YPR163C, strain tif3, stronger effect = lower value 0.976 | S. cerevisiae deletion strains, locus YPR167C, strain met16, stronger effect = lower value 0.973 | S. cerevisiae deletion strains, strain wtn01, stronger effect = lower value 0.994 | S. cerevisiae strains, strain wild type, stronger effect = lower value 1.01
